Measurements: PubChem BioAssay (Tox21)
“And” between values parts separate entries of the source, which are not always exact repeats. Equal entries are not always repeated. Inconclusive results are not listed. More than one record can exist for a structure, and the calls need not agree. The source made the active and inactive calls. Unless noted, the call rests on the fitted dose curve; in most records, active means well fitted curve in the direction sought with a large enough effect in the repeat runs; inconclusive means weak or mixed curves; inactive means no such curve, though single readings can be large; an effect the other way counts as inactive or inconclusive.

Experiments:
[1] = qHTS RealTime-Glo MT Cell Viability Assay in HepG2 cells - 16 hour (AID 1224885); further: nearly all actives have a fitted effect of over 50% in size
Procedure, shortened: (§1)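 Real-time, nonlytic viability: 600 HepG2 cells/well mixed with NanoLuc enzyme plus prosubstrate; 5 h settle, compound (DMSO) added by pintool; luminescence monitored over 40 h at 37 C.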

[2] = qHTS RealTime-Glo MT Cell Viability Assay in HEK293 cells - 24 hour (AID 1224886); further: nearly all actives have a fitted effect of over 50% in size; further: potency means the concentration at half of the fitted maximal effect; on activity change, negative = cytotoxicity: top concentration of the series differs between compounds
Procedure, shortened: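 Cells + reagent dispensed (600 cells/well, HEK293) → 5 h at 37 C/5% CO2 → 23 nL compound in DMSO pinned → 40 h at 37 C → luminescence read at 0, 8, 16, 24, 32, 40 h.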

[3] = qHTS RealTime-Glo MT Cell Viability Assay in HEK293 cells - 8 hour (AID 1224887); further: top concentration of the series differs between compounds; nearly all actives have a fitted effect of over 50% in size
Procedure, shortened: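 Luminescence, which tracks viable cell number through reduction of the prosubstrate to a NanoLuc substrate, was read over continuous 37 C culture. Cells (600/well) were premixed with reagent and rested 5 h before 23 nL of compound in DMSO was pinned.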

[4] = A CellTox Green Cytotoxicity Assay to monitor cytotoxicity in HEK293 cells - 16 hour (AID 1224888); further: nearly all actives have a fitted effect of over 35% in size
Procedure, shortened: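 Fluorescence from a DNA-binding dye excluded by viable cells was measured repeatedly in the same HEK293 wells (600 cells/well) during continuous compound exposure at 37 C. Each assay gives one read point: 0, 8, 16, 24, 32 or 40 h.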

[5] = qHTS RealTime-Glo MT Cell Viability Assay in HepG2 cells - 0 hour (AID 1224889); further: nearly all actives have a fitted effect of over 50% in size
Procedure, shortened: as §1

[6] = A CellTox Green Cytotoxicity Assay to monitor cytotoxicity in HepG2 cells - 8 hour (AID 1224890); further: nearly all actives have a fitted effect of over 45% in size
Procedure, shortened: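 Real-time cytotoxicity: fluorescence of a cell-impermeant cyanine dye binding DNA of dead HepG2 cells, measured repeatedly (0–40 h) during compound exposure at 37 C. Cells seeded 600/well with reagent, dosed after 5 h.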

[7] = qHTS assay to identify small molecule antagonists of the estrogen receptor alpha (ER-alpha) signaling pathway using the BG1 cell line in the presence of 0.1 nM 17-beta-estradiol - cell viability counter screen (AID 1259241); further: nearly all actives have a fitted effect of over 40% in size
Procedure, shortened: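 VM7Luc4E2 cells (endogenous ER-alpha, 4×ERE-luciferase), hormone-starved 5 days in charcoal-stripped FBS, were treated with compounds plus 0.1 nM 17beta-estradiol for 22 hr at 37C; viability read in same wells as CellTiter-Fluor live-cell protease fluorescence.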

[8] = qHTS assay to identify small molecule antagonists of the androgen receptor (AR) signaling pathway using the MDA cell line in the presence of 0.5 nM R1881 - cell viability counter screen (AID 1259242); further: nearly all actives have a fitted effect of over 45% in size
Procedure, shortened: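 Live-cell protease activity was measured by CellTiter-Fluor fluorescence after 30 min. Before that, MDA-kb2 MMTV-luciferase cells had 16 hr at 37C without CO2, exposed to test compounds and 0.5 nM R1881 final.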

[9] = qHTS assay to identify small molecule HDAC inhibitors (AID 1259364); further: top concentration of the series differs between compounds; nearly all actives have a fitted effect of over 45% in size
Procedure, shortened: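 Luminescence read after 30 min room-temperature HDAC-Glo incubation measures cellular class I/II HDAC activity. Compounds were applied for 2 hr at 37 C to HCT-116 wild-type cells seeded the day before.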

[10] = qHTS assay to identify small molecule HDAC inhibitors - cell viability counter screen (AID 1259365)
Procedure, shortened: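 Wild-type HCT-116 cells were seeded at 1,500 per well, incubated overnight at 37 C, then exposed to compounds in DMSO for 2hr. Viability was read by CellTiter-Glo luminescence after 30min at room temperature.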

[11] = qHTS assay to identify small molecule agonists of the sonic hedgehog signaling (Shh) pathway - cell viability counter screen (AID 1259366); further: nearly all actives have a fitted effect of over 50% in size
Procedure, shortened: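 NIH/3T3-derived 3T3 Gli1-Luc cells (stable Gli1-responsive firefly luciferase reporter) were seeded, rested 4 hr at 37 C/5% CO2, then exposed to compounds in DMSO for 24 hr; viability was read by CellTiter-Fluor fluorescence in the same wells.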

[12] = qHTS assay to identify small molecule antagonists of the sonic hedgehog signaling (Shh) pathway - cell viability counter screen (AID 1259367); further: nearly all actives have a fitted effect of over 55% in size; further: potency means the concentration at half of the fitted maximal effect
Procedure, shortened: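 Tox21 library chemicals were tested on a Gli1-Luc NIH/3T3 clone (2,000 cells/well) stimulated by conditioned medium; viability was quantified as fluorescence from CellTiter-Fluor reagent added at 23 hr.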

[13] = qHTS assay to identify small molecule agonists of the sonic hedgehog signaling (Shh) pathway (AID 1259368; calls by dose curve; further: series mostly up to about 92 µM; nearly all actives have a fitted effect of over 15% in size)
Procedure, shortened: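 Luminescence was read after 30 min at room temperature with luciferase reagent. Before that, 3T3Gli1-Luc cells (NIH/3T3 clone, stable Gli1-Luc reporter; 2,000/well) were exposed to compounds for 24 hr at 37C, 5% CO2, compounds being added 4 hr post-plating.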

[14] = qHTS assay to identify small molecule antagonists of the sonic hedgehog signaling (Shh) pathway (AID 1259369; calls by dose curve; further: nearly all actives have a fitted effect of over 45% in size; further: potency means the concentration at half of the fitted maximal effect)
Procedure, shortened: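 Antagonist mode: compound added to 3T3 Gli1-Luc cells followed by conditioned-medium stimulation, 24 h at 37 C, 5% CO2. Inhibition taken as loss of Gli1-driven luciferase luminescence.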

[15] = target: Estrogen receptor beta (Homo sapiens) (UniProt Q92731); assay: qHTS assay to identify small molecule agonists of the estrogen receptor beta (ER-beta) signaling pathway (AID 1259377; active means well fitted activation curve with a large enough effect in the signal ratio in the repeat runs, not every such curve was filed as active; the % refers to the signal ratio)
Procedure, shortened: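 ER-beta-UAS-bla HEK293T (GripTite) cells carrying a UAS-driven beta-lactamase reporter, in medium with 2% charcoal-stripped FBS, were exposed to compounds for 16 hr at 37C; LiveBLAzer B/G FRET substrate was then added and fluorescence read after 2 hours at room temperature.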

[16] = target: Estrogen receptor beta (Homo sapiens) (UniProt Q92731); assay: qHTS assay to identify small molecule antagonists of the estrogen receptor beta (ER-beta) signaling pathway (AID 1259378; active means well fitted inhibition curve with a large enough effect in the signal ratio in the repeat runs, not every such curve was filed as active; the % refers to the signal ratio)
Procedure, shortened: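 ER-beta-UAS-bla HEK293T cells in 2% charcoal-stripped FBS medium treated with compound plus 1nM final 17-beta-estradiol for 16 hr at 37C. Beta-lactamase reporter read by FRET substrate fluorescence after 2 hours at room temperature.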

[17] = qHTS assay to identify small molecule agonists of the androgen receptor (AR) signaling pathway in the presence of an antagonist - cell viability counter screen (AID 1259379);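 further: MDA-kb2 human breast cancer cells carrying an MMTV luciferase reporter; series mostly up to about 92 µM; nearly all actives have a fitted effect of over 25% in size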
Procedure, shortened: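 Cytotoxicity counter-screen run in the same wells as the nilutamide-challenged (3.0 µM final) AR agonist assay in MDA-kb2 cells. Compounds tested at 15 concentrations for 16 h, 37 °C without CO2; CellTiter-Fluor fluorescence read.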

[18] = target: Androgen receptor (Homo sapiens) (UniProt P10275); assay: qHTS assay to identify small molecule antagonists of the androgen receptor (AR) signaling pathway using the MDA cell line in the presence of 0.5 nM R1881 (AID 1259243); further: nearly all actives have a fitted effect of over 50% in size
Procedure, shortened: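 Luminescent reporter readout (ONE-Glo, 30 min, room temperature) after 16 hr co-treatment of MDA-kb2 cells with test compounds and 0.5 nM R1881 final, at 37C without CO2. The MMTV-driven luciferase responds to both AR and GR.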

[19] = qHTS assay to identify small molecule phospholipidosis (PLD) inducers (AID 1259344; active means well fitted curve in the direction sought with a large enough effect; an effect the other way counts as inactive or inconclusive)
Procedure, shortened: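 Image-based: LipidTOX Red pit count/intensity per well and per cell; HepG2, 24 h compound at 37 C, PFA fixation, Hoechst counterstain.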

[20] = target: Estrogen receptor (Homo sapiens) (UniProt P03372); assay: qHTS assay to identify small molecule antagonists of the estrogen receptor alpha (ER-alpha) signaling pathway using the BG1 cell line in the presence of 0.1 nM 17-beta-estradiol (AID 1259244); further: nearly all actives have a fitted effect of over 50% in size; further: potency means the concentration at half of the fitted maximal effect
Procedure, shortened: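 Luciferase luminescence (ONE-Glo, 30 min at room temperature) was read after 22 hr at 37C exposure to compounds plus 17beta-estradiol at 0.1 nM final. Cells were VM7Luc4E2 with endogenous ER-alpha and an ERE-driven luciferase, pre-cultured 5 days in hormone-depleted medium.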
On the % scale 0 is the no-effect control and ±100 the full control effect.

Androgen receptor (Homo sapiens), sequence (P10275 whole entry, looked up): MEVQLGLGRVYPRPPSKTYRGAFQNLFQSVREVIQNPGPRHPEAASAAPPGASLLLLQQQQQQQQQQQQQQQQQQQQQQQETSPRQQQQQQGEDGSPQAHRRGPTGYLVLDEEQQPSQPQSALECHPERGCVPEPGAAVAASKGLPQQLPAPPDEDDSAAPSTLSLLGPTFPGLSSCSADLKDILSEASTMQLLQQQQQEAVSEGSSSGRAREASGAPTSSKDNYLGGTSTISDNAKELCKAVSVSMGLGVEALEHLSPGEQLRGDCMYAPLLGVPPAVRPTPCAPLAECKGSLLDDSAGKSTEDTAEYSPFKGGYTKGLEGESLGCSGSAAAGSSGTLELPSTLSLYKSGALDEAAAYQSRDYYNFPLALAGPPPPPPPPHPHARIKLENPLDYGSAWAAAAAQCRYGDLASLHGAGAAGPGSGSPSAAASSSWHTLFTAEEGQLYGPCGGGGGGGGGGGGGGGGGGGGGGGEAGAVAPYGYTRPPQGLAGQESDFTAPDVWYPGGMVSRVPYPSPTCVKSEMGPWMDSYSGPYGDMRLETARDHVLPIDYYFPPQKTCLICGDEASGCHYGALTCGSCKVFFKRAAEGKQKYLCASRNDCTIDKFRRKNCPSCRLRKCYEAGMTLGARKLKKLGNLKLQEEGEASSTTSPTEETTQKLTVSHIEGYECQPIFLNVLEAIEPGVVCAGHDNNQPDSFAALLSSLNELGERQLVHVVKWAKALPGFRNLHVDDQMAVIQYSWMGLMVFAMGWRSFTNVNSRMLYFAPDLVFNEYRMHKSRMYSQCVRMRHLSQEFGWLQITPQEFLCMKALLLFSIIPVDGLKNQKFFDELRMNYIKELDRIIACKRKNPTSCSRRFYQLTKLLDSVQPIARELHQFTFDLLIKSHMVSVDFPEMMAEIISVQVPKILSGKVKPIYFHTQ
Estrogen receptor beta (Homo sapiens), sequence (Q92731 whole entry, looked up): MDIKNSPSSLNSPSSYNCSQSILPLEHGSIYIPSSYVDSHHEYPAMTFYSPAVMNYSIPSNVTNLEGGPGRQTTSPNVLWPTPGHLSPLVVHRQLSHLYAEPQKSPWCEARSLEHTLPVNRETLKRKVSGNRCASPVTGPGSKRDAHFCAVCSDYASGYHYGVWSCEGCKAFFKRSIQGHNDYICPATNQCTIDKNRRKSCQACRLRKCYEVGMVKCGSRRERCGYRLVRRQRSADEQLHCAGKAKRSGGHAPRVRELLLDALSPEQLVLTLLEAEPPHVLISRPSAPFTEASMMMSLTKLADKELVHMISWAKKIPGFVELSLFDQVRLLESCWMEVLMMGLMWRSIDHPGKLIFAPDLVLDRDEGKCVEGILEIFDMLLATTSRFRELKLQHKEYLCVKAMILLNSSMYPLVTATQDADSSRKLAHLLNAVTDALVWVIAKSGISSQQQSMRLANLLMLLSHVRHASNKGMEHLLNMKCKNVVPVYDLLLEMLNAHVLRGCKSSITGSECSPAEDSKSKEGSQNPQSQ
Estrogen receptor (Homo sapiens), sequence (P03372 whole entry, looked up): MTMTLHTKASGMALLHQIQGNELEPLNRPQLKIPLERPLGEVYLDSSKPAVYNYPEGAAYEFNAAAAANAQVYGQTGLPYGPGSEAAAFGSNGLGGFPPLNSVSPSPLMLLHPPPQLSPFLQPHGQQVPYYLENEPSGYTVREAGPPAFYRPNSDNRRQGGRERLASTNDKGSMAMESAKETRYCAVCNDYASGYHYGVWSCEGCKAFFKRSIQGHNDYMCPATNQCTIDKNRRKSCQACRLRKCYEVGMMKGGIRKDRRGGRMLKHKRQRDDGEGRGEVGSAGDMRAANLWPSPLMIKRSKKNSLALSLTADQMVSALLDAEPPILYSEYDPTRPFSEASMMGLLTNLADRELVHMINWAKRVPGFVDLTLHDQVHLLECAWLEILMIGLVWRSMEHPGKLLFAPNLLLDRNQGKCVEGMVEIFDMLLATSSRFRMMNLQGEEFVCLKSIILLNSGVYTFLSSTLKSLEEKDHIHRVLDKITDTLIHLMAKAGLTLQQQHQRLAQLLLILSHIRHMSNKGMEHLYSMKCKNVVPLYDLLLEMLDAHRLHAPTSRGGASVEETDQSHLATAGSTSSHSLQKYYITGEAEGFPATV

O=c1[nH]nnc2ccccc12
inactive: outcome [1] | Potency [2] | Potency [3] | outcome [4] | Potency [5] | Potency [6] | Potency [7] | outcome [8] | Potency [9] | outcome [10] | Potency [11] | Potency [12] | outcome [13] | Potency [14] | Potency [15] | Potency [16] | Potency [17]

C[Si](O[Si](C)(C)C)O[Si](C)(C)C
inactive: outcome [1] | Potency [2] | Potency [3] | outcome [4] | Potency [5] | Potency [6] | Potency [7] | outcome [8] | Potency [18] | Potency [9] | outcome [10] | Potency [11] | Potency [12] | outcome [13] | Potency [14] | Potency [15] | Potency [16] | Potency [17]

NNc1nncc2ccccc12
active: Potency [12] 61.1 µM
inactive: outcome [1] | activity change, negative = cytotoxicity [2] 2.63% [at 15.8 µM] | activity change, negative = cytotoxicity [3] 1.02% [at 15.8 µM] | outcome [4] | Potency [5] | Potency [6] | Potency [7] | outcome [8] | outcome [19] | activity change, negative = inhibition [9] -29.1% [at 19 µM] | outcome [10] | viability change, negative = cytotoxic [12] 1.95% [at 19 µM] | outcome [13] | Potency [14] | Potency [17]

CC(C)c1ccc(S(=O)(=O)O)cc1
inactive: outcome [1] | Potency [2] | Potency [3] | outcome [4] | Potency [5] | Potency [6] | Potency [7] | outcome [8] | Potency [20] | Potency [9] | outcome [10] | Potency [12] | outcome [13] | Potency [14] | Potency [15] | Potency [16] | Potency [17]

CCCCCCCCCCCCS
inactive: outcome [1] | Potency [2] | Potency [3] | outcome [4] | Potency [5] | Potency [6] | Potency [7] | outcome [8] | Potency [20] | Potency [9] | outcome [10] | Potency [11] | Potency [12] | outcome [13] | Potency [14] | Potency [15] | Potency [16]

Fc1ccc(Br)cc1
inactive: outcome [1] | Potency [2] | Potency [3] | Potency [5] | Potency [6] | Potency [7] | outcome [8] | Potency [20] | Potency [9] | outcome [10] | Potency [11] | Potency [12] | outcome [13] | Potency [14] | Potency [17]

C=C(C)C(=O)Nc1ccc(Cl)c(Cl)c1
inactive: outcome [1] | outcome [4] | Potency [5] | Potency [6] | Potency [7] | outcome [8] | Potency [9] | outcome [10] | Potency [11] | Potency [12] | outcome [13] | Potency [15] | Potency [16]
active: Potency [2] 19.7 µM and 21.8 µM | Potency [20] 69.3 µM | Potency [14] 17.4 µM and 43.1 µM

O=C(O)c1ccc2c(c1)C(=O)OC2=O
inactive: outcome [1] | Potency [2] | Potency [3] | Potency [5] | Potency [6] | Potency [7] | outcome [8] | Potency [18] | Potency [20] | Potency [9] | outcome [10] | Potency [11] | Potency [12] | outcome [13] | Potency [14] | Potency [15] | Potency [16] | Potency [17]
